A selection: hits, their analogues and other compounds. The true share with any hit is near 1.3%.
pAkt inh: blocks phosphorylation of Akt | Neuro2A IGF-stimulated pAkt S473 HTRF, 20 min; stronger effect = lower value | activity change, % for hits at 50 µM | actives 0.32% (n = 360,000); in the data active means activity change below about -80%; inconclusive means mostly about -51% to -80%
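Neuro2A cells (4,500/well, DMEM with 0.5% FBS) were treated with compound at a single 50 µM final concentration, stimulated with 6 nM IGF for 20 min at 37 °C, and lysed. Phospho-Akt Ser473 was read by HTRF as 665/615 ratio ×10^4.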
Six1-Eya2 blk: Six1/Eya2 interaction inhibition; AID 651725; AlphaScreen GST-Six1/His-Eya2 binding, biochemical; stronger effect = lower value; actives 0.56% (n = 360,000); Q15475+O00167; activity change, % (test concentration not listed)
Target sequence (O00167 whole entry, looked up): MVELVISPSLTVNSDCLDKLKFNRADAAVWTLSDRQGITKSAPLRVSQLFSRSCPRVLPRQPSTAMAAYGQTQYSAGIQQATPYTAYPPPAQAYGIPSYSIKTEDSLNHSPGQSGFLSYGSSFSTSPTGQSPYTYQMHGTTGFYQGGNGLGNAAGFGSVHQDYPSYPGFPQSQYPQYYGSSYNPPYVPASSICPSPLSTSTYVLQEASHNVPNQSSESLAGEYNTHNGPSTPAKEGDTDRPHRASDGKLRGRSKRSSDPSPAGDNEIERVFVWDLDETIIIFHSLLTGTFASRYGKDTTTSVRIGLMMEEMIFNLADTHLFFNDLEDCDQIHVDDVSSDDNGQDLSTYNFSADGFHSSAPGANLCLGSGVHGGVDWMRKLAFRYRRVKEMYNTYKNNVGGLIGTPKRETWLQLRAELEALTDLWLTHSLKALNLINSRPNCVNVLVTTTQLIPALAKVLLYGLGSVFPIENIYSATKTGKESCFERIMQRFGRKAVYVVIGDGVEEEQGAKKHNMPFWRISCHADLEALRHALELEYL
Target sequence (Q15475 whole entry, looked up): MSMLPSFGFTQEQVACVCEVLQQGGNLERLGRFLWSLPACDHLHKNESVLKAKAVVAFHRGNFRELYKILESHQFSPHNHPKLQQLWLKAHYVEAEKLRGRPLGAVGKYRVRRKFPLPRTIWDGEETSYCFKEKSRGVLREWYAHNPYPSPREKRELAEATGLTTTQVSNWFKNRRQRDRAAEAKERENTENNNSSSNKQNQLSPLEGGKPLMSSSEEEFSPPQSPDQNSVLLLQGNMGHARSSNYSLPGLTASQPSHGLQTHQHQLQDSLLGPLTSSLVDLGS
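Six1/Eya2 binding was read as AlphaScreen signal after compounds were pinned into GST-Six1 plus His-tagged Eya2 (5X stock 250/500 nM) in pH 8.0 Tris/NaCl/TCEP buffer, beads added, then incubated 1 h, 37 C, dark.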
CtBP-E1A blk: blocks the CtBP interaction with E1A | AlphaScreen GST-E1A/His-CtBP binding, 1536-well; stronger effect = lower value | activity change, % (no concentration beside the values) | actives 0.49% (n = 340,000) | AID 651724
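GST-E1A and His-tagged CtBP (125 nM each as 5X stock) were preincubated with pin-transferred compound for 2 h at 37 °C in the dark, then glutathione donor and nickel acceptor beads were added for 1 h before AlphaScreen reading.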
CCT modulator: cytosolic chaperonin activity modulation | activity change, % (test concentration not listed), hits read low | AID 651819 | actives 0.3% (n = 360,000) | purified chaperonin ATPase assay, HTRF ADP detection, 30 min; in the data active means activity change below about -30%
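Enzyme 40 or 20 nM (batch-dependent) in Tris pH 7.4/KCl/MgCl2/DTT; cpd 76 uM single point; ATP 10 uM; 30 min 37 °C; Transcreener ADP HTRF detection, 30 min RT; ratio 665/615.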
Active calls of the source: *; i = inactive; ? = inconclusive; . = no result shown; ! = not confirmed by another sample. Unless noted, no stated cut-off is given here; in the data, active means activity change below about -65%; inconclusive means mostly about -30% to -63%; inactive means weaker than that. On the % scale 0 is the no-effect control and ±100 the full control effect.

SMILES	pAkt inh	Six1-Eya2 blk	CtBP-E1A blk	CCT modulator
CCOC(=O)C1=C(C)N=C2SC(C(=O)OC)=CC(=O)N2C1c1ccc(F)cc1 (stereo not given)	-87%*	-5	-4	-1
CC(=O)N1CCC(N(CCN2CCOCC2)C(=S)Nc2c(C)cccc2C)CC1	i	5	4	-35*
C/C(=N/NC(=O)CNC(=O)c1ccccn1)c1ccccc1	i	5	.	-2
COc1cccc(C(Nc2ccccc2)c2ccc3ccc(C)nc3c2O)c1 (stereo not given)	i	-25	-5	.
Cc1ccccc1OCC(=O)NCCCNC(=O)c1cccnc1	i	2	1	-2
CC(=O)NC(c1ccc(C(C)C)cc1)c1ccc2cccnc2c1O (stereo not given)	i	?	?	0
O=C(/C=C/c1ccccc1)c1ccccn1	-119%*	-4	-1	2
CCN(C[C@H]1N[C@@](CC)(C(=O)OC)[C@H]2C(=O)N(Cc3ccccc3)C(=O)[C@@H]12)C(=O)C1CCCCC1	i	0	-1	0
CCCc1c(C(=O)N/N=C/c2c[nH]c3ccccc23)nnn1-c1nonc1N	i	-1	3	0
COC(=O)N/N=C/c1ccc([N+](=O)[O-])o1	-115%*	-3	-23	1
COc1cc(NC(=O)c2ccc3c(c2)OCO3)ccc1NC(=O)C(C)C	-115%*	-10	5	1
COc1ccc(/C=C/C(=O)NC(=S)NNC(=O)c2cccnc2)cc1	i	?	1	-2
CC(C)c1ccc(/C=N/n2nnnc2Nc2ccccc2)cc1	i	-1	6	-3
COc1cc([N+](=O)[O-])cc(/C=N/NC(=O)C(O)(c2ccccc2)c2ccccc2)c1O	i	?	-82*	0
COc1ccccc1C(=O)Nc1ccc2c(c1)nc1n2CCN(Cc2ccccc2)C1	i	-24	-14	1
NS(=O)(=O)c1ccc(Nc2ccccc2)c([N+](=O)[O-])c1	i	-14	.	1
Cc1cc(C(=O)N/N=C/c2cc(Cl)cc([N+](=O)[O-])c2O)c2ccccc2n1	i	-89*	-91*	2
COC(=O)c1ccc(/C=C2\CCn3c2nc2cc(C(=O)O)ccc2c3=O)cc1	i	-66*	?	1
O=C1NC[C@@H](CCCCN2CCN(CCC3CCCCC3)C(=O)C2=O)N(Cc2ccccc2)C1=O	i	-3	0	2
Cc1cc(-c2nnn(CCCOC(C)(C)C)c2C)ccc1-c1cn(CCCOC(C)(C)C)nn1	i	4	6	1
COc1cccc(C(C(=O)NC2CCCCC2)N(C(=O)c2csnn2)C2CC2)c1 (stereo not given)	i	-1	1	-1
Cc1cccc(NCc2ccccc2O)c1	-101%*	-6	-11	-2
CCc1cc2c(=O)c(Oc3ccccc3F)c(C)oc2c(CN(C)C)c1O	-104%*	3	1	-1
COc1cccc(/C=N/NC(=O)c2[nH]c(C)c(C(=O)N/N=C/c3cccc(OC)c3)c2C)c1	i	-68*	?	-3
O=C(CCNC(=O)C1CCN(S(=O)(=O)c2ccccc2)CC1)NCc1cccc(Cl)c1	.	-2	.	-83*
SMILES	pAkt inh	Six1-Eya2 blk	CtBP-E1A blk	CCT modulator
O=C(CSc1ccccn1)N/N=C/c1ccccc1[N+](=O)[O-]	i	1	-5	-2
COC(=O)c1ccccc1NC(=O)CN1CCC(NC(=O)c2ccc(C)cc2)CC1	i	1	-12	-1
COc1cc(NCCCCCCN)c2ncccc2c1OC	i	?	-71*	2
O=C(N/N=C/c1cc(Cl)cc([N+](=O)[O-])c1O)c1ccc2c(c1)OCO2	i	-20	?	-1
CCn1c(C)nc2cc(C(=O)N/N=C/c3cccc(OC)c3O)ccc21	i	-80*	-93*	1
COc1ccc(N2C(=O)CC(N(CCc3ccccc3)C(=O)c3ccccc3)C2=O)cc1 (stereo not given)	i	1	-70*	2
CCC(C)NS(=O)(=O)c1ccc(OC)c(Cl)c1Cl (stereo not given)	-122%*	-3	1	-1
COc1ccc(NC(=O)COc2cccc(-n3cnnn3)c2)cc1	i	2	-1	-2
NC(Cc1ccccc1)c1csc(Nc2ccc(C(=O)NCCCO)cn2)n1 (stereo not given)	.	-66*	-82*	-1
Cc1ccc(NC(=O)CN(C)C(=O)C2CC(=O)N(Cc3ccccc3)C2)cc1 (stereo not given)	i	5	-19	-2
N=C(N)SCc1nc2ccccc2c(=O)n1-c1ccccc1	i	-82*!	-83*!	-4

Source: PubChem BioAssay
